3CLpro inhibitor: SARS-CoV 3CLpro protease inhibition. recombinant SARS-CoV 3CLpro, quenched FRET peptide cleavage. hit rate 0.14% among 290,000. inhibition, % at 6 µM. AID 1706; in the data active = inhibition above about 12%
FBA Mtb inh: inhibitors of M. tuberculosis fructose-bisphosphate aldolase | purified M. tuberculosis FBA, fluorescence read-out | inhibition, % at 1 µM | hit rate 2.3% among 360,000;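 note: 0% = vehicle and 100% = reference inhibitor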
Target sequence (P9WQA3 whole entry, looked up): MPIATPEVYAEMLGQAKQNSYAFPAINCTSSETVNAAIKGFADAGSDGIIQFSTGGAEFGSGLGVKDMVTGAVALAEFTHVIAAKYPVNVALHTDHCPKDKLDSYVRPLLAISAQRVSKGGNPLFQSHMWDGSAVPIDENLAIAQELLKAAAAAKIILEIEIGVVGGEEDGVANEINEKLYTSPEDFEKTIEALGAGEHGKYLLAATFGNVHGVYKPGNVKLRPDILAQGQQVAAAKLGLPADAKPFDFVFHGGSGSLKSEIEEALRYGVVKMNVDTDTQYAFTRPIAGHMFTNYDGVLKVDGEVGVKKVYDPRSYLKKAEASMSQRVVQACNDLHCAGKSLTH
FadD28 binding: blocks FadD28 binding to the bisubstrate probe; fluorescence polarization; inhibition, % at 12.5 µM; hit rate 0.22% among 360,000; AID 588549; in the data active = inhibition above about 8.5%, passing the limit was not always enough
GDH-TPI counter-1: GDH-TPI coupled enzyme inhibition counter-screen. GDH-TPI coupled enzyme counterscreen, NADH absorbance. inhibition, % at 4.8 µM. hit rate 1.2% among 360,000. AID 588335; in the data active = inhibition above about 30%;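 note: 0% = DMSO wells and 100% = wells lacking the enzyme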
Mtb BioA inh: BioA (M. tuberculosis) enzyme inhibition; purified M. tuberculosis BioA enzyme, plate reader; inhibition, % at 9.99 µM; hit rate 0.096% among 360,000; in the data active = inhibition above about 40%
Mtb FBA confirm: Mtb FBA inhibition, confirmed; shares compounds with FBA Mtb inh; purified M. tuberculosis FBA, fluorescence read-out; inhibition, % at 1 µM; hit rate 78% among 5,600;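 note: 0% = vehicle wells and 100% = reference inhibitor wells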
GDH-TPI counter-2: inhibits GDH-TPI coupling enzymes, flagging Mtb FBA hits; GDH-TPI coupled enzyme counterscreen, fluorescence; inhibition, % at 1 µM; shares compounds with FBA Mtb inh; hit rate 81% among 5,600; in the data active = inhibition above about 10%
Active calls of the source: *. A selection: hits, their analogues and other compounds. The true share with any hit is near 3.1%. Cut-off read from the data, not from the text of the source, unless noted: active = inhibition above about 27%; inactive = the rest.

How did CCCNC(=O)N(C)C[C@H]1Oc2ncc(C3=CCCCC3)cc2C(=O)N([C@H](C)CO)C[C@H]1C do in these assays?
Mtb BioA inh: -4

What do the screens show for `COc1cccc(-c2c(-c3cc(OC)cc(OC)c3)n(C)c3ccc(-c4ccc5[nH]ccc5c4)cc23)c1`?
FBA Mtb inh: 42*; FadD28 binding: -2; GDH-TPI counter-1: 24; Mtb BioA inh: -2; Mtb FBA confirm: active; GDH-TPI counter-2: active

Results for Cc1ccc2nc3c(cc(C#N)c(=N)n3CCCN3CCOCC3)c(=O)n2c1 ?
3CLpro inhibitor: -4

What do the screens show for `COc1ccc(CN(C)C[C@H]2OCCCC[C@@H](C)Oc3ccc(N(C)C)cc3C(=O)N([C@H](C)CO)C[C@@H]2C)cc1`?
Mtb BioA inh: -3

How did Cc1ccc2nc(-c3ccc(O)cc3)oc2c1 do in these assays?
3CLpro inhibitor: 1; FBA Mtb inh: 66*; FadD28 binding: -1; GDH-TPI counter-1: 4; Mtb BioA inh: -1; Mtb FBA confirm: 68*; GDH-TPI counter-2: 46*

What do the screens show for `CCOc1ccc2oc(-c3ccccc3)c(C(N)=O)c2c1`?
3CLpro inhibitor: -3; FBA Mtb inh: 69*; FadD28 binding: -1; GDH-TPI counter-1: 3; Mtb BioA inh: 0; Mtb FBA confirm: active; GDH-TPI counter-2: 199*

How did CC(C)(C)c1ccc(C(=O)NC(=S)Nc2nc3c(s2)CCCC3)cc1 do in these assays?
3CLpro inhibitor: 1; FBA Mtb inh: 6; FadD28 binding: -2; GDH-TPI counter-1: 8; Mtb BioA inh: 0

How did NC(=O)C1CCN(C(=O)COc2ccc3c4c(c(=O)oc3c2)CCCC4)CC1 do in these assays?
3CLpro inhibitor: 3; FBA Mtb inh: 79*; FadD28 binding: -2; GDH-TPI counter-1: 24; Mtb BioA inh: 4; Mtb FBA confirm: 166*; GDH-TPI counter-2: 136*

What do the screens show for `O=C(OCC(=O)N1CCC(Cc2ccccc2)CC1)c1ccccc1NCCO`?
FBA Mtb inh: 80*; FadD28 binding: 1; GDH-TPI counter-1: 7; Mtb FBA confirm: 47*; GDH-TPI counter-2: 29*

How did CCCCn1c(NC(=O)c2ccco2)c(S(=O)(=O)c2ccc(C)cc2)c2nc3ccccc3nc21 do in these assays?
3CLpro inhibitor: 1; FBA Mtb inh: 96*; FadD28 binding: -1; GDH-TPI counter-1: 23; Mtb FBA confirm: 73*; GDH-TPI counter-2: 47*

What do the screens show for `CCC(=O)N1C[C@H](C)[C@H](OC)CN(C)C(=O)c2cc(NC(=O)c3ccc(F)cc3)ccc2OC[C@H]1C`?
Mtb BioA inh: 0

How did O=C(C[C@H]1C=C[C@H](NC(=O)C2CCC2)[C@H](CO)O1)NCc1ccncc1 do in these assays?
Mtb BioA inh: -1

What do the screens show for `CO[C@H]1CN(C)C(=O)c2cc(NC(=O)Nc3ccc(Cl)cc3)ccc2OC[C@@H](C)N(C(=O)Nc2c(C)noc2C)C[C@@H]1C`?
Mtb BioA inh: -1

Results for Cc1nc2ccc(-c3nc4ccccc4[nH]3)cc2[nH]1 ?
3CLpro inhibitor: 2; FBA Mtb inh: 34*; FadD28 binding: -10; GDH-TPI counter-1: -9; Mtb FBA confirm: 78*; GDH-TPI counter-2: 61*

What do the screens show for `O=C(N/N=C/c1ccc(O)c(O)c1)c1ccc(-n2cnnn2)cc1`?
FBA Mtb inh: 52*; FadD28 binding: 0; GDH-TPI counter-1: 25; Mtb BioA inh: 0; Mtb FBA confirm: 52*; GDH-TPI counter-2: 52*

What do the screens show for `O=C(c1ccc2c3c(cccc13)CC2)C1CCCN(C(=O)c2ccc[n+]([O-])c2)C1` (stereo not given)?
3CLpro inhibitor: 0; FBA Mtb inh: 29*; FadD28 binding: 0; GDH-TPI counter-1: 16; Mtb BioA inh: 0; Mtb FBA confirm: active; GDH-TPI counter-2: 165*

Results for Clc1ccc(-c2nc3ccccc3[nH]2)cn1 ?
3CLpro inhibitor: 0; FBA Mtb inh: 72*; FadD28 binding: -5; GDH-TPI counter-1: 3; Mtb FBA confirm: 97*; GDH-TPI counter-2: 84*

Results for C[C@H]1CN([C@@H](C)CO)C(=O)c2cc(NC(=O)Nc3ccc(F)cc3)ccc2O[C@H]1CN(C)S(=O)(=O)c1cn(C)cn1 ?
Mtb BioA inh: 2

How did COc1cc2c(cc1OC)C(c1cc3ccc(C)cc3[nH]c1=O)N(C(=O)c1ccco1)CC2 (stereo not given) do in these assays?
3CLpro inhibitor: -2; FBA Mtb inh: -1; FadD28 binding: -5; GDH-TPI counter-1: 4; Mtb BioA inh: 2

Screening results: PubChem, several laboratories
